Molecules are shown by their SMILES. Records with an inconclusive call do not appear. Where a call stands in place of a potency, no number is given. Where a structure was tested more than once in an assay, its records may differ in their call. Activity calls are given as the source filed them. Unless noted, the call rests on the fitted dose curve; in most records, active means well fitted curve in the direction sought with a large enough effect; inconclusive means small, poorly fitted or top-dose-only effect, or another doubt; inactive means no such curve, though single readings can be large; an effect the other way counts as inactive or inconclusive.

The values that follow come from PubChem BioAssay (NCATS).

Test [1] concerns the target Tumor susceptibility gene 101 protein (Homo sapiens) (UniProt Q99816). Briefly: qHTS Assay for Iinhibitors of HIV-1 Budding by Blocking the Interaction of PTAP/TSG101: Hit Validation (AID 651600). Further: nearly all actives have a fitted effect of over 70% in size. The method in brief: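 Measuring PTAP–Tsg101 interaction by FP: protein at 10 uM and fluorescent peptide at 50 nM (final), buffer 10 mM HEPES pH 7.5 with 0.15 M NaCl, 3 mM EDTA, 0.1 mM TCEP, 0.01% Tween 20; 20 min incubation, r.t.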

The nature of test [2]: qHTS Assay for Identification of Small Molecule Antagonists for NFkB Signaling Pathway (AID 895; active means well fitted inhibition curve with a large enough effect in the signal ratio, with a control signal flat, not every such curve was filed as active; the % refers to the signal ratio; further: potency means the concentration at half of the fitted maximal effect). The method in brief: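 NFkB-bla ME-180 cervical carcinoma cells with beta-lactamase reporter under NFkB response element; compounds added, then TNF alpha at 10 pM final (EC50), 5 h at 37 C. LiveBLAzer substrate 2 h, room temperature; emission 460/530 nm at 405 nm excitation.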
In general terms: In qHTS, concentration-response curves come from the screen itself.

Test [3] deals with Ubiquitin carboxyl-terminal hydrolase 1 (Homo sapiens) (UniProt O94782). Briefly: Inhibitors of USP1/UAF1: Pilot qHTS (AID 504865). Further: nearly all actives have a fitted effect of over 35% in size. Further: potency means the concentration at half of the fitted maximal effect. The method in brief: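 Enzyme-free wells gave the negative control, while test wells held 1nM USP1/UAF1 preincubated with compound for 15 min at room temperature. Ub-Rho at 150nM final started the reaction, and fluorescence at 480/540 nm was recorded kinetically.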

Test [4] has as its target DNA dC->dU-editing enzyme APOBEC-3G (Homo sapiens) (UniProt Q9HC16). Briefly: qHTS for inhibitors of Vif-A3G interactions: Validation (AID 588379). The method in brief: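 Yellow fluorescence (Ex 488, Em 500-530) of Vif-coexpressing HeLa A3G-eYFP cells, scanned by Acumen cytometer, reports blocked A3G degradation. Cells plated at 700/well overnight at 37 deg C before compound addition, then a further overnight compound incubation at 37 deg C.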

The target in test [5] is Pyruvate kinase PKM (Homo sapiens) (UniProt P14618). Briefly: qHTS Assay for Inhibitors of Human Muscle Pyruvate Kinase (AID 958). The method in brief: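 Luminescence from a luciferase ATP-detection/stop reagent reported PKM2 activity. Reactions contained 0.1 nM purified human enzyme, 0.5 mM PEP, 0.1 mM ADP and 7 mM MgCl2 at pH 7.2, run 1 h at RT.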
Test [6] has as its target Pyruvate kinase (Leishmania mexicana) (UniProt Q27686). Kind of test: qHTS Validation Assay for Activators of Leishmania Mexicana Pyruvate Kinase (AID 959). The essentials:
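An endpoint luciferase assay: 0.2 nM LmPYK E451W turns over 0.5 mM PEP with 0.1 mM ADP for 1 h at room temperature, pH 7.2, before PKLight addition. Values are normalized to DMSO-only wells.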

For test [7], the target named is Androgen receptor (Homo sapiens) (UniProt P10275). Kind of test: qHTS assay for small molecule antagonists of androgen receptor signaling (AID 588516; active means well fitted curve in the direction sought with a large enough effect in the signal ratio, with a control signal flat, not every such curve was filed as active; the % refers to the signal ratio; further: potency means the concentration at half of the fitted maximal effect). The method in brief: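 Compounds tested in titration against 10 nM R1881 in AR-responsive bla reporter HEK 293 cells; CCF4 fluorescence (460/530 nm) after 16 h exposure gave IC50 and efficacy.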
Androgen receptor (Homo sapiens), sequence (P10275 whole entry, looked up): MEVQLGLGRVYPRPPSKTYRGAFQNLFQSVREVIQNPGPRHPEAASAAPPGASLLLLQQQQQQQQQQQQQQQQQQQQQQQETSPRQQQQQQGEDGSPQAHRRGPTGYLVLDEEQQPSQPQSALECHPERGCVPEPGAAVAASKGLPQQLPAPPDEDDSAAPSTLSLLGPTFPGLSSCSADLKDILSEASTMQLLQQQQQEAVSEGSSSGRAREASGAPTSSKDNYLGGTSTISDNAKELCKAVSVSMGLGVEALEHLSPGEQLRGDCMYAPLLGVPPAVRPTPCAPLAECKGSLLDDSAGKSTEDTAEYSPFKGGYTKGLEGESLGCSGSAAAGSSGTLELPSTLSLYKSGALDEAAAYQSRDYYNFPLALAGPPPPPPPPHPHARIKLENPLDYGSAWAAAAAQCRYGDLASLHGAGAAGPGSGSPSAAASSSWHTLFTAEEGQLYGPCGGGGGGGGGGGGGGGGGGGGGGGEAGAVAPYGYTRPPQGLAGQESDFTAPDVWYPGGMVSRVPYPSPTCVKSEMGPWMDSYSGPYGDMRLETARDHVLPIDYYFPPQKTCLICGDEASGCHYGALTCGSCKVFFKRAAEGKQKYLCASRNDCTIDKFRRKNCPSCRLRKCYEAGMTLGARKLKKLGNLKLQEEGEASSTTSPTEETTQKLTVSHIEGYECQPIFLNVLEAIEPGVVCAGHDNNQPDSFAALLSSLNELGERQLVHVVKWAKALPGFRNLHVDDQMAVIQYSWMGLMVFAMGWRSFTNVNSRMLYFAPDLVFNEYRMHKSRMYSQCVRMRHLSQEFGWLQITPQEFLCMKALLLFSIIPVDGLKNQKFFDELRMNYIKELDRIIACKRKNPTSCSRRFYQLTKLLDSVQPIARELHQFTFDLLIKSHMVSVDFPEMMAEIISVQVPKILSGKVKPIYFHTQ

Pyruvate kinase PKM (Homo sapiens), sequence (P14618 whole entry, looked up): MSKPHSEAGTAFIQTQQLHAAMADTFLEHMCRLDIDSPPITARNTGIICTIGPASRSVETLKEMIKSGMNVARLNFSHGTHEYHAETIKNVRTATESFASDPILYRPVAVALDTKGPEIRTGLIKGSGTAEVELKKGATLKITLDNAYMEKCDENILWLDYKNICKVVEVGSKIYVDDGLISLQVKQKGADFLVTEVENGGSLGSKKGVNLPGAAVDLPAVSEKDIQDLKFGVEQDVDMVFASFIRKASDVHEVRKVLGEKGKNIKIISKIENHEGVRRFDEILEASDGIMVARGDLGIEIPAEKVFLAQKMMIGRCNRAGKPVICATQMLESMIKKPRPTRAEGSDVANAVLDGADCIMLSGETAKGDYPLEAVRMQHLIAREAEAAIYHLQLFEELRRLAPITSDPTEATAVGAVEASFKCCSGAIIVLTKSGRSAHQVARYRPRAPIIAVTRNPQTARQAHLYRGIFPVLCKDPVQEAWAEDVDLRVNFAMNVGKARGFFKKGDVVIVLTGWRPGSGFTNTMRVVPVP
DNA dC->dU-editing enzyme APOBEC-3G (Homo sapiens), sequence (Q9HC16 whole entry, looked up): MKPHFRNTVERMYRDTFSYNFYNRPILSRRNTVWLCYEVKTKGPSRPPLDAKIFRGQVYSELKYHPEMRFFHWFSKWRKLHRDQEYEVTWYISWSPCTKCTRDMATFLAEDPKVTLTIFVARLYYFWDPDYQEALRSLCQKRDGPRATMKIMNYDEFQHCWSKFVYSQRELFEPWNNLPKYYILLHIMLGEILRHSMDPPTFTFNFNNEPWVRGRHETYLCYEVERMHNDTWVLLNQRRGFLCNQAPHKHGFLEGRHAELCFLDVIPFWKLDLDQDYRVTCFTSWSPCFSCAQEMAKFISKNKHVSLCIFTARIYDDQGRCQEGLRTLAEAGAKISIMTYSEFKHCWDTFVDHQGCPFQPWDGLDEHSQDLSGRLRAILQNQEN
Ubiquitin carboxyl-terminal hydrolase 1 (Homo sapiens), sequence (O94782 whole entry, looked up): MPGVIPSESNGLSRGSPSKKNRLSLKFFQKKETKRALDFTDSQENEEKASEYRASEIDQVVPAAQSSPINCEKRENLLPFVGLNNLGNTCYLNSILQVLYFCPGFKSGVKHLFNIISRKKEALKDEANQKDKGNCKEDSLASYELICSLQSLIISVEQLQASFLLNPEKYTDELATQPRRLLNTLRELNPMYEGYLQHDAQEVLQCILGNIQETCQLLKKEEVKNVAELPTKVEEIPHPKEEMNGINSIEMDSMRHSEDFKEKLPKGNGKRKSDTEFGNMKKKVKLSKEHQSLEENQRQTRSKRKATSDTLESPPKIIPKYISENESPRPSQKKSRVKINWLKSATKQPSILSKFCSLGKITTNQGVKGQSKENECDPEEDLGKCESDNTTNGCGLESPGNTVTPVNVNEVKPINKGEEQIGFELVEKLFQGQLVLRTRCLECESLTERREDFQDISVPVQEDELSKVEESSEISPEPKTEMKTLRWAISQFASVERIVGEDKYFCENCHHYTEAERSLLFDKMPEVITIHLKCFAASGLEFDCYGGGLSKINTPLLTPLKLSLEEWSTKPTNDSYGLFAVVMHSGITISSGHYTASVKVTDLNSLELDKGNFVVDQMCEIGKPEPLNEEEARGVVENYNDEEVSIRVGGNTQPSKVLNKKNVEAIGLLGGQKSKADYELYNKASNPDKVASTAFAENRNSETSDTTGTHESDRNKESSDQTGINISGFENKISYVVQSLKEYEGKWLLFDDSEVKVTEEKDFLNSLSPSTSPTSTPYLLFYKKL
Pyruvate kinase (Leishmania mexicana), sequence (Q27686 2-499 E452W): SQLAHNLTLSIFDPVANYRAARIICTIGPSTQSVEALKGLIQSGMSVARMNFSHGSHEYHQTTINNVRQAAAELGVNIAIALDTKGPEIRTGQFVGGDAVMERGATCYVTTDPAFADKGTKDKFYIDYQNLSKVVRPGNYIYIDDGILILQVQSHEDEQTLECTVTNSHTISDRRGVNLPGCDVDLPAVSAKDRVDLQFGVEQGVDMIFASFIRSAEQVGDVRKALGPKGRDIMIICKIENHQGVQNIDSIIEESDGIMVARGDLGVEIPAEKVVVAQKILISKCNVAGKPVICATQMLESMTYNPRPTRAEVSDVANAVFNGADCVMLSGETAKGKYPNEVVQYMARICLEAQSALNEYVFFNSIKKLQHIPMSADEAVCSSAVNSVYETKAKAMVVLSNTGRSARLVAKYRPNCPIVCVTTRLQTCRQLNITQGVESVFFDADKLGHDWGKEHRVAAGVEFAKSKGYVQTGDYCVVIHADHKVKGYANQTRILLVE
Tumor susceptibility gene 101 protein (Homo sapiens), sequence (Q99816 whole entry, looked up): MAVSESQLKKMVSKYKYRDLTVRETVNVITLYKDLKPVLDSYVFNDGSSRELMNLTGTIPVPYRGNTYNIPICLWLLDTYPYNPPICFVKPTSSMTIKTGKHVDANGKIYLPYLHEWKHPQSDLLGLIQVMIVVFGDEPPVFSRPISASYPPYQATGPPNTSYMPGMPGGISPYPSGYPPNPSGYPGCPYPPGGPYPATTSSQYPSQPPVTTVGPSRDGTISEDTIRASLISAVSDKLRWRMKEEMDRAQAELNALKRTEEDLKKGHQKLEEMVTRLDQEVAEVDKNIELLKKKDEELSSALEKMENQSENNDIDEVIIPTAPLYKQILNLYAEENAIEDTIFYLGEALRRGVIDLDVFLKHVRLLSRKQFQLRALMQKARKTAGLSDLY

`CN1CC=C2C(C#N)=C(N)C(C#N)(C#N)C(c3ccncc3)C2C1` (stereo unspecified): the Potency entry in test [1] was “inactive”.
For the molecule `C=CCN1C[C@@H](C)N([C@H](c2ccc(C(=O)N(CC)CC)cc2)c2cccc(OC)c2)C[C@H]1C`, in test [2], the Potency is 5.01 µM (active).
With `C[C@@H](Cc1cccc(C(F)(F)F)c1)NCCCc1ccccc1`, the Potency result in test [3] was “inactive”. In addition, the molecule was classed as inactive in test [4].
Turning to `NC(N)=Nc1ccc2[nH]c3c(c2c1)C[C@]1(O)[C@@H]2Cc4ccc(O)c5c4[C@]1(CCN2CC1CC1)[C@H]3O5`, in test [5], the Potency is 10 µM (active). Moreover, the molecule was called inactive in test [6].
As to `COc1cc2c(cc1O)-c1c(O)c(OC)cc3c1[C@H](C2)N(C)CC3`, in test [4], the molecule was called inactive.
Take `Oc1c(Br)c(Br)c(Br)c(Br)c1Br`: the Potency entry in test [7] was “inactive”.
Take `CC[C@]1(O)C(=O)OCc2c1cc1n(c2=O)Cc2cc3ccccc3nc2-1`: the molecule was called inactive in test [4].
For the molecule `C[C@]12Cc3cn4c(nc3C=C1CC[C@H]1[C@@H]2CC[C@@]2(C)[C@H]1CC[C@@]2(O)C#N)nc1ccccc14`, the Potency entry in test [5] is “inactive”.
With `CN(CCc1ccc(Cl)c(Cl)c1)[C@H]1CCCC[C@H]1N1CCCC1`, the Potency result in test [3] is “inactive”. Further, the call in test [4] was inactive.
As for `O=C1C2(Cl)C3(Cl)C4(Cl)C(Cl)(Cl)C5(Cl)C3(Cl)C1(Cl)C5(Cl)C24Cl` (stereo unspecified), in test [7], the Potency is 44.7 µM (active) and inactive.
As for `CN[C@@H](C)[C@@H](O)c1ccccc1`, the Potency in test [5] was 7.94 µM (active). The result in test [6] was inactive.
In the case of `N#CC(Cl)Cl`, in test [7], the Potency entry is “inactive”.
As for `CCCCCC[C@H]1C(=O)O[C@H](C)[C@H](NC(=O)c2cccc(NC=O)c2O)C(=O)O[C@@H](C)[C@H]1OC(=O)CC(C)C`, the Potency in test [3] was 28.2 µM (active).
As for `O=[N+]([O-])C(Br)Br`, in test [7], the Potency result was “inactive”.
As for `Oc1cc2c(cc1O)[C@H]1c3ccccc3CN[C@@H]1CC2`, the Potency in test [2] is 6.31 µM (active). The Potency result in test [5] is “inactive”.
For `Oc1ccc2c3c1O[C@@H]1[C@@H](O)CC[C@]4(O)[C@H](C2)N(CC2CCC2)CC[C@@]314`, in test [2], the Potency entry was “inactive”.
